# Many of the other results were omitted from the sample, so hits are more common in it than they were.
# S1P2 antag: antagonists of human S1P2 receptor; inhibition, % at 5 µM; O95136; cell-based S1P2 antagonist assay, inhibition at 5 uM; 0.21% of 97,000 active; AID 736; in the data active means inhibition above about 45%;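 further: CRE beta-lactamase reporter cells expressing human S1P2 stimulated with S1P; 0% = agonist at EC80 alone and 100% = agonist plus reference antagonist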
# PostGolgi ctrl: inhibits growth of the yeast control strain; 5% of 98,000 active; efflux-deficient yeast background strain, growth absorbance A615, 16 h; inhibition, % at 10 µM; AID 738
# GALR2 blocker: GALR2 (human) receptor antagonism | GALR2-expressing cells, antagonist mode | 0.39% of 140,000 active | O43603 | inhibition, % at 4 µM | AID 828; in the data active means inhibition above about 27%;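 further: cells stimulated with galanin 1-16 at roughly its EC80; 0% = agonist challenge control and 100% = basal control without agonist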
# Target sequence (O43603 whole entry, looked up): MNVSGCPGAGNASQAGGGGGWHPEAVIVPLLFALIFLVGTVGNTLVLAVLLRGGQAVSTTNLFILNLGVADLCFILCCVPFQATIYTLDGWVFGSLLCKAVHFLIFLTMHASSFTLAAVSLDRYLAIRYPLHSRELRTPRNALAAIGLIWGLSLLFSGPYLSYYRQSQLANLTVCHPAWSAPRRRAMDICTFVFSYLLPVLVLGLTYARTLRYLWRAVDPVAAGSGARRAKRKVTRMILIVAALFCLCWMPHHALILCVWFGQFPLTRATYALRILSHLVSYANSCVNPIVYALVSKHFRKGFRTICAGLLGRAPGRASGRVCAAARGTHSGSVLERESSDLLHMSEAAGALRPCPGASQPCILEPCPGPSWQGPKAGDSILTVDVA
# GALR2 ag: agonists of human galanin receptor 2 (GALR2); O43603; GALR2-expressing cells, agonist activation read-out; activation, % (test concentration not listed); 0.48% of 140,000 active; in the data active means activation above about 5%, passing the limit was not always enough;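 further: 0% = vehicle buffer wells and 100% = reference agonist at full effect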
# S1P2 agonist: S1P2 (human) receptor agonism; O95136; activation, % at 4.5 µM; S1P2-expressing cell line, agonist reporter read-out; 0.46% of 97,000 active; AID 729; in the data active means activation above about 16%;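 further: 0% = vehicle low control and 100% = maximal reference agonist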
# PostGolgi yeast: growth inhibition of a yeast mutant, post-Golgi transport screen; post-Golgi transport phenotypic cell assay; inhibition, % at 10 µM; 0.9% of 98,000 active; AID 739;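 further: yeast cells grown in 1536-well plates; yeast grown about 18 h at 30C before absorbance read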
# Active calls of the source: *; nt = no result given. Unless noted, no stated cut-off is given here; in the data, active means inhibition above about 30%; inactive means the rest.
SMILES,S1P2 antag,PostGolgi ctrl,GALR2 blocker,GALR2 ag,S1P2 agonist,PostGolgi yeast
CS(=O)(=O)N1CCN(c2ccc(Cl)cc2[N+](=O)[O-])CC1,nt,nt,6,-1,nt,nt
COc1ccc(NC(=O)c2cc3sccc3n2Cc2ccc(F)cc2)cc1OC,5,33*,8,-3,-4,2
O=c1[nH]c(/C(Cl)=C/c2cccc(C(F)(F)F)c2)nc2cc(Cl)ccc12,nt,nt,13,-2,nt,nt
O=S(=O)(N1CCCCC1)N1CCN(CC(O)COc2ccc3cc(Br)ccc3c2)CC1 (configuration not stated),18,18,-11,-2,-4,8
COc1cc2c(cc1OC)CN(CC(=O)Nc1ccc(C)cc1)CC2,0,17,-6,0,0,8
Cn1c(C(=O)O)c(CC(=O)N2CCC(Cc3ccccc3)CC2)c2ccccc21,nt,nt,11,0,nt,nt
Cc1ccc(CN2CC34C=CC(O3)C(C(=O)NCc3ccc5c(c3)OCO5)C4C2=O)cc1 (configuration not stated),5,5,5,-2,-2,-2
CC1=C(C(=O)OCC(C)C)C(c2ccc(F)cc2)NC(=O)N1 (configuration not stated),17,33*,-18,-1,1,3
c1ccc2c(c1)oc1c(NCCCn3ccnc3)ncnc12,-23,4,-8,0,-5,1
Cc1cc(S(=O)(=O)Nc2ccc(N(C)C)cc2)c(C)s1,6,48*,-16,-1,-5,20
CCOC(=O)c1ccc2c(c1)N(Cc1ccccc1C)C(=O)c1ccccc1S2=O (configuration not stated),-10,31*,8,-3,-7,2
CCN(C(=O)c1ccc(C(C)(C)C)cc1)c1nnc(Cn2nnc3ccccc32)s1,87*,43*,17,-2,-10,-2
COc1ccc(/C=C/C(=O)c2ccc(Cl)s2)cc1O,-8,3,3,-2,-6,3
CC1=CCC2C(=O)N(c3ccccc3OC(=O)c3ccccc3F)C(=O)C2C1 (configuration not stated),nt,nt,-10,0,nt,nt
COc1ccc(-c2nc3ccccc3n2Cc2ccc(C)cc2)cc1,-24,43*,-4,0,3,31*
N#C/C=C(/N)N1CCN(c2ccc(Cl)c(Cl)c2)CC1,7,3,0,-3,-7,32*
Cc1cccc(-c2noc(CN(C(=O)c3ccc4c(c3)OCO4)C(C)C)n2)c1,-18,3,8,-4,-3,6
O=c1c2cc(N3CCOCC3)ccc2[nH]c(=S)n1Cc1ccc(Cl)cc1,-9,40*,-3,0,0,1
CC1=C(C(=O)OCc2ccccc2)C(c2ccc(Cl)cc2Cl)NC(=O)N1CCCC(=O)O (configuration not stated),nt,nt,5,-2,nt,nt
O=C1c2ccccc2NC(c2ccc(Cl)cc2Cl)N1O (configuration not stated),18,11,4,-2,-8,3
CCOc1ccc(C(=O)Nc2ccccc2N2CCOCC2)cc1,25,33*,4,-1,-6,-5
O=C(/C=C/c1ccccc1)Nc1cc(S(=O)(=O)N2CCOCC2)ccc1N1CCCC1,nt,nt,-10,1,nt,nt
CC(C)(C)c1cc(N)on1,nt,nt,-9,-1,nt,nt
CN1CC2([N+](=O)[O-])CC=C(OCCO)C([N+](=O)[O-])(C1)C2 (configuration not stated),nt,nt,0,-1,nt,nt
CCSc1nc(N2CCOCC2)c2c(c1C#N)CCCC2,17,41*,-4,-2,-2,8
SMILES,S1P2 antag,PostGolgi ctrl,GALR2 blocker,GALR2 ag,S1P2 agonist,PostGolgi yeast
O=c1cc(CN2CCN(S(=O)(=O)c3ccc4c(c3)OCCO4)CC2)c2ccc(O)cc2o1,-29,19,-1,6,3,0
Cc1c(C(=O)NNS(=O)(=O)c2ccccc2)sc(=S)n1C,nt,nt,2,-1,nt,nt
O=C(CSc1nnc(COc2ccccc2)n1-c1ccccc1)c1cccs1,nt,41*,0,-1,nt,-2
Cc1cc(C)c2c(c1)/C(=C/C(=O)c1ccc(Br)s1)C(=O)N2,-17,71*,-2,-1,-2,103*
N#CCSc1nc2cc(C(=O)N3CCCC3)ccc2c(=O)n1Cc1ccccc1,-3,28,-4,1,0,-19
Cc1ccccc1C(=O)N1CCN(c2ccc(NC(=O)c3ccco3)cc2Cl)CC1,3,29,21,-2,-9,2
N#Cc1c(NC(=O)c2ccncc2)sc2c1CCC2,8,31*,6,-3,-8,2
Cc1cc(NC(=O)c2oc3ccccc3c2C)ccc1-n1cnnn1,-1,34*,13,0,-9,-8
C=CCNC(=O)COc1cc(C)ccc1C,nt,nt,1,-1,nt,nt
O=C(Cc1ccccc1)Nc1ccc(NC(=O)c2cccs2)c(Cl)c1,nt,nt,-2,-1,nt,nt

# Assay outcomes: PubChem BioAssay, several laboratories
